# Measurements from PubChem BioAssay AID588832 (Broad Institute, 2011).
# The campaign covered roughly 8,000 compounds. Fewer than 10 were called active. No rule for the calls is given here. These entries were drawn from the full list.
# Tested on: hedgehog, isoform A (Drosophila melanogaster)
# Assay: Hh protein inhibition, biochemical readout – plate reader, single concentration, primary screen (AID 588832);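 also: 0% = neutral control wells and 100% = positive control wells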
# Settings: Biochemical plate reader assay, at 30.3 µM, active compounds read high
row,Structure (SMILES),inhibition
1,Cc1cc2ccccc2n1CCNC(=O)C(C)(C)C,57.3% (active)
2,CCOC(=O)c1c(C)c(-c2ccccc2)n(CC(=O)N2CCCC2)c1C,0.909% (inactive)
3,COc1ccc(NC(=O)NCCCN2CCN(c3cc(C)ccc3C)CC2)cc1,3.64% (inactive)
4,O=C(Cc1cc(=O)[nH]c(=O)[nH]1)NCCN1CCOCC1,9.62% (inactive)
5,CC(=O)Nc1cccc(NS(=O)(=O)c2cn(C)c(=O)n(C)c2=O)c1,3.85% (inactive)
6,Cn1c(Cn2c(=O)sc3ccccc32)nnc1SCC(=O)Nc1cccc(Cl)c1,11.1% (inactive)
7,COc1cc2c(cc1OC)CN(C(=O)c1ccc3[nH]c(C)c(C)c3c1)CC2,8.74% (inactive)
8,CCOc1ccc(CC(=O)NCc2ccc3c(c2)cc(C)n3C)cc1,3.85% (inactive)
9,COc1ccc(NC(=O)c2cc(CC(C)C)on2)cc1OC,8.45% (inactive)
10,COc1ccccc1NS(=O)(=O)c1cc2c(cc1C)NC(=O)CO2,9.62% (inactive)
11,Cn1cc(S(=O)(=O)N2CCc3ccccc32)cc1C(=O)NC1CCCCC1,10.2% (inactive)
12,O=C(O)c1cccc(N2C(=O)C3CC=C(Cl)CC3C2=O)c1 (stereo unspecified),14.9% (inactive)
13,COc1ccc(N2CCN(C(=O)c3ccc(CS(=O)(=O)c4ccccc4C)o3)CC2)cc1,7.34% (inactive)
14,Cn1c(C(=O)NCCN2CCc3ccccc3C2)cc2c(=O)n(C)c3ccccc3c21,20.8% (inactive)
15,Cc1ccc(C)c(N2CCN(C(=O)c3ccc4c(=O)n5c(nc4c3)CCCCC5)CC2)c1,-12.9% (inactive)
16,CC1(C)Cc2c(C#N)c(NC3CCCCC3)nc(-c3ccco3)c2CO1,3.64% (inactive)

row,Structure (SMILES),inhibition
1,C=CCn1cc(C(=O)NCCCOC)c(=O)c2cc(S(=O)(=O)N3CCC(C)CC3)ccc21,25% (inactive)
2,O=C(Nc1ccc(F)cc1F)C1CCN(c2ncnc3c2sc2cccc(F)c23)CC1,7.02% (inactive)
3,CCOc1ccc(-c2nc(CS(=O)(=O)CC(=O)NCc3ccc(F)cc3)c(C)o2)cc1,3.57% (inactive)
4,CN(C)C(=O)c1nnc(Cc2ccc(Cl)cc2)o1,12.9% (inactive)
5,Cc1cccc(-n2c(CNC(=O)c3ccccc3)nnc2SCC(=O)Nc2nccs2)c1,12.5% (inactive)
6,COc1ccc(-n2c(Cc3cccn3C)nnc2SCC(=O)Nc2ccccc2OC)cc1,5% (inactive)
7,Cc1ccc(S(=O)(=O)NCc2ccc3[nH]c(C)cc3c2)cc1,3.57% (inactive)
8,Cc1ccccc1C(=O)Nc1nnc(S(=O)(=O)N2CCCCC2)s1,3.67% (inactive)
9,COc1ccc(C(=O)NCc2ccc3c(c2)cc(C)n3C)cc1,5.23% (inactive)
10,CC1Cc2nc(SCC(=O)N3CCCc4ccccc43)n(C)c(=O)c2S1 (stereo unspecified),0% (inactive)
11,O=C(CCC(=O)N1CCOc2ccccc21)Nc1ccccc1Br,6.78% (inactive)
12,Cc1cccc(C(=O)N2CCN(Cc3ccc4c(c3)OCO4)CC2)c1,5.77% (inactive)
13,O=C(Cn1cnc2c(nnn2Cc2ccccc2)c1=O)NCc1ccco1,2.73% (inactive)
14,COc1ccc(-c2cc(=O)oc3cc(OC(C)C(=O)NCc4ccccn4)ccc23)cc1 (stereo unspecified),7.02% (inactive)
15,O=C(CN1CCOc2ccccc21)NC1CCCCCCC1,25% (inactive)
